Experimental data taken from PubChem BioAssay.
For some assays here: Measured potencies and affinities stand elsewhere. Active and inactive are the calls of the source. Unless noted, how the calls were made is not given here.

Test system: not listed separately
Assay: inhibition of 3D7 malaria parasite growth – strain 3D7 (AID 2306);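 further: 0% = DMSO wells and 100% = chloroquine plus artemisinin control wells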
Details: P. falciparum 3D7 erythrocytic growth, LDH absorbance, 72 h; at 2 µM; active compounds read high

Growth inhibition, active:
Cc1cc(C(=O)N[C@H]2CCN(Cc3ccc(OCCCN(C)C)cc3)C2)ccc1Br 97%, Cc1cc(=O)[nH]c(-n2nc(C)cc2NC(=O)C(c2ccccc2)c2ccccc2)n1 96%, N#Cc1ccc(CN2CCCN(Cc3cccc(NC(=O)c4ccc(Cl)c(Cl)c4)c3)CC2)cc1 95%, O=C(Nc1ccncc1)c1cc(C(=O)Nc2ccncc2)cc([N+](=O)[O-])c1 100%, Cc1cccc(NC(=O)NCc2ccccc2)n1 97%, Cc1ccc2c(Cl)c(C(=O)N3CCCc4ccccc43)sc2c1 99%, CS(=O)(=O)Nc1ccc2[nH]cc(C3CCN(CC(O)C4CCN(C(=O)/C=C/c5ccc(Cl)c(Cl)c5)CC4)CC3)c2c1 (stereo not given) 101%, N#Cc1ccc(OCCN(Cc2ccccc2C(F)(F)F)c2ccc(C#N)c(C(F)(F)F)c2)cc1 101%, Cc1cc(=O)c(-c2ccc(Oc3cccc(Cl)c3)cc2)c(C)[nH]1 95%, COc1cc2nc(N3CCC(CNC(=O)c4ccc(-c5ccc(C(=O)N(C)C)cc5O)cc4)CC3)nc(N)c2cc1OC 101%, CCN(CC)CCN(Cc1ccc(-c2ccc(C(F)(F)F)cc2)cc1)C(=O)Cn1c(CCc2cccc(F)c2F)nc(=O)c2sccc21 96%, Cc1[nH]c(C)c(-c2ccc(-c3cccc(C(F)(F)F)c3)nc2)c(=O)c1Br 97%, Cc1ccc(C(=O)Nc2ccc(Nc3ccnc4cc(-c5ccccn5)ccc34)cc2O)cc1 100%, COC(=O)c1cccc(CNCc2cccc(-c3cccc(-c4nc5c(C)cccc5[nH]4)c3)c2)c1 101%, O=C(NCCN1CCCC1)c1cccc(-c2ccc(-c3nc4ccc(F)cc4[nH]3)s2)c1 100%, COC(=O)C(Cc1ccccc1)NC(=O)NC1CCN(c2ccnc(Nc3ccc(F)cc3)n2)C1 (stereo not given) 90%, O=C(CSc1n[nH]c(-c2ccccc2Br)n1)c1c[nH]c2ccccc12 100%, CN(C)CCN(C)Cc1ccc(-c2ccc(NC(=O)c3cccc(Cl)c3)cc2)cc1 94%, COc1ccc(CCn2c(=N)c(C(=O)NCc3ccccc3)cc3c(=O)n4ccccc4nc32)cc1 100%, CCOc1ccccc1NC(=O)Nc1ccc2c(c1)CCN(C1CCC1)CC2 88%, O=C(Nc1cccc(C(F)(F)F)c1)c1cccc2[nH]c(C(F)(F)F)nc12 100%, Cc1cc(C)c(O)c(-c2cc(C(=O)Nc3ccc(S(=O)(=O)N4CC(C)OC(C)C4)cc3)[nH]n2)c1 (stereo not given) 95%, CCNc1cc(C)nc(Nc2ccc(NC(=O)c3cccs3)cc2)n1 101%, CCOc1c(CNCCCNc2cc(=O)c3ccccc3[nH]2)cc(I)cc1OC 91%, O=C(NCCN1CCCCC1)N1CCCN(c2ncnc3cc(-c4ccccc4)sc23)CC1 89%, NC1CCN(Cc2ccc(-c3cccc(-c4nc5ccc(F)cc5[nH]4)c3)cc2)C1 (stereo not given) 100%, Cc1cccc2[nH]c(-c3ccc(-c4ccc(CNCc5ccccc5)cc4)s3)nc12 103%, COc1ccc2nc(/C=C/c3cccc4ccc(C)nc34)[nH]c2c1 98%, CCOC(=O)c1c(C)n(-c2ccccc2)c2ccc(OC(=O)COc3ccc(Cl)cc3Cl)cc12 99%, CCOc1ccc2c(NN=Cc3ccc(F)cc3)cc(C)nc2c1 101%, CCCCCC(C)N=C(Nc1ccc(C#N)cc1O)Nc1ccccc1Br (stereo not given) 98%, O=C(CCc1cccnc1)Nc1ccc(-c2cccc(-c3nc4ccc(F)cc4[nH]3)c2)cc1 86%, COc1ccc2nccc(N3CCC(CCNCc4cc5c(cn4)OCCO5)CC3)c2c1 100%, Cc1cccc2[nH]c(-c3ccc(-c4cccc(CN5CCC(CCN6CCCCC6)CC5)c4)s3)nc12 101%, Cc1ccc(CN2CCN(c3cc4c(cc3Cl)CCN4C(=O)Cc3ccc(Cl)c(NC(=O)Nc4cccc(C#N)c4)c3)CC2)cc1 92%, O=C(NC1CCCc2ccccc21)C1CCCN(C(=O)c2ccc(O)c(-c3ccc(Cl)c(Cl)c3)c2)C1 (stereo not given) 88%, Nc1nc2ncn(COC(COCc3ccccc3)COCc3ccccc3)c2c(=O)[nH]1 (tested in a mixture with another compound) 86%, CN1CCN(c2ccc(Nc3nc(N)c4ccn(C5CCC5)c4n3)cc2)CC1 93%, CCCCCN1CCCC(CNS(=O)(=O)c2ccc(C(=O)Nc3ccc(C(F)(F)F)cc3)cc2)C1 (stereo not given) 94%, CC(=O)Nc1ccc(OCCCCN(Cc2ccccc2C(F)(F)F)c2ccc(C(F)(F)F)c(C#N)c2)c(Cl)c1 96%

Biological target: Calcium-dependent protein kinase 1 (Plasmodium falciparum (isolate 3D7)) (UniProt P62344)
Sequence (P62344 whole entry, looked up): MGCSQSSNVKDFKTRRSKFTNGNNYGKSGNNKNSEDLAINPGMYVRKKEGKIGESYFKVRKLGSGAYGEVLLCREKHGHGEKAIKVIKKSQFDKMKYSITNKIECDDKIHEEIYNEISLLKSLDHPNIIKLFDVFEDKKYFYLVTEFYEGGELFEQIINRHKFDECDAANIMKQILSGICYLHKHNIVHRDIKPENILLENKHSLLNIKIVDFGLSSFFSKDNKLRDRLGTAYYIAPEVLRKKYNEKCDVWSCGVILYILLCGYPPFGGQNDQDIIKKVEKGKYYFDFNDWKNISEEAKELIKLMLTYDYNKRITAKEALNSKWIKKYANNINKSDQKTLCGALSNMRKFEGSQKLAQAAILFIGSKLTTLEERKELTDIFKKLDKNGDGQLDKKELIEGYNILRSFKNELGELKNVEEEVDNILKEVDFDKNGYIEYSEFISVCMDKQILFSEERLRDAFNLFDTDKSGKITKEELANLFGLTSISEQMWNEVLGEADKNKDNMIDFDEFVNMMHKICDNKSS
Assay: PfCDPK1 kinase inhibitors, biochemical, TCAMS library (AID 1159585; cut-off not given, nearly all actives have IC50 up to about 0.98 µM;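 further: inhibitors leave more ATP so luminescence rises with inhibition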)
Details: recombinant PfCDPK1, Kinase-Glo ATP depletion luminescence

outcome, inactive:
Cc1cc(C(=O)N[C@H]2CCN(Cc3ccc(OCCCN(C)C)cc3)C2)ccc1Br, Cc1cc(=O)[nH]c(-n2nc(C)cc2NC(=O)C(c2ccccc2)c2ccccc2)n1, N#Cc1ccc(CN2CCCN(Cc3cccc(NC(=O)c4ccc(Cl)c(Cl)c4)c3)CC2)cc1, O=C(Nc1ccncc1)c1cc(C(=O)Nc2ccncc2)cc([N+](=O)[O-])c1, Cc1cccc(NC(=O)NCc2ccccc2)n1, Cc1ccc2c(Cl)c(C(=O)N3CCCc4ccccc43)sc2c1, CS(=O)(=O)Nc1ccc2[nH]cc(C3CCN(CC(O)C4CCN(C(=O)/C=C/c5ccc(Cl)c(Cl)c5)CC4)CC3)c2c1 (stereo not given), N#Cc1ccc(OCCN(Cc2ccccc2C(F)(F)F)c2ccc(C#N)c(C(F)(F)F)c2)cc1, Cc1cc(=O)c(-c2ccc(Oc3cccc(Cl)c3)cc2)c(C)[nH]1, COc1cc2nc(N3CCC(CNC(=O)c4ccc(-c5ccc(C(=O)N(C)C)cc5O)cc4)CC3)nc(N)c2cc1OC, CCN(CC)CCN(Cc1ccc(-c2ccc(C(F)(F)F)cc2)cc1)C(=O)Cn1c(CCc2cccc(F)c2F)nc(=O)c2sccc21, Cc1[nH]c(C)c(-c2ccc(-c3cccc(C(F)(F)F)c3)nc2)c(=O)c1Br, Cc1ccc(C(=O)Nc2ccc(Nc3ccnc4cc(-c5ccccn5)ccc34)cc2O)cc1, COC(=O)c1cccc(CNCc2cccc(-c3cccc(-c4nc5c(C)cccc5[nH]4)c3)c2)c1, O=C(NCCN1CCCC1)c1cccc(-c2ccc(-c3nc4ccc(F)cc4[nH]3)s2)c1, COC(=O)C(Cc1ccccc1)NC(=O)NC1CCN(c2ccnc(Nc3ccc(F)cc3)n2)C1 (stereo not given), O=C(CSc1n[nH]c(-c2ccccc2Br)n1)c1c[nH]c2ccccc12, CN(C)CCN(C)Cc1ccc(-c2ccc(NC(=O)c3cccc(Cl)c3)cc2)cc1, COc1ccc(CCn2c(=N)c(C(=O)NCc3ccccc3)cc3c(=O)n4ccccc4nc32)cc1, CCOc1ccccc1NC(=O)Nc1ccc2c(c1)CCN(C1CCC1)CC2, O=C(Nc1cccc(C(F)(F)F)c1)c1cccc2[nH]c(C(F)(F)F)nc12, Cc1cc(C)c(O)c(-c2cc(C(=O)Nc3ccc(S(=O)(=O)N4CC(C)OC(C)C4)cc3)[nH]n2)c1 (stereo not given), CCNc1cc(C)nc(Nc2ccc(NC(=O)c3cccs3)cc2)n1, CCOc1c(CNCCCNc2cc(=O)c3ccccc3[nH]2)cc(I)cc1OC, O=C(NCCN1CCCCC1)N1CCCN(c2ncnc3cc(-c4ccccc4)sc23)CC1, NC1CCN(Cc2ccc(-c3cccc(-c4nc5ccc(F)cc5[nH]4)c3)cc2)C1 (stereo not given), Cc1cccc2[nH]c(-c3ccc(-c4ccc(CNCc5ccccc5)cc4)s3)nc12, COc1ccc2nc(/C=C/c3cccc4ccc(C)nc34)[nH]c2c1, CCOC(=O)c1c(C)n(-c2ccccc2)c2ccc(OC(=O)COc3ccc(Cl)cc3Cl)cc12, CCOc1ccc2c(NN=Cc3ccc(F)cc3)cc(C)nc2c1, CCCCCC(C)N=C(Nc1ccc(C#N)cc1O)Nc1ccccc1Br (stereo not given), O=C(CCc1cccnc1)Nc1ccc(-c2cccc(-c3nc4ccc(F)cc4[nH]3)c2)cc1, COc1ccc2nccc(N3CCC(CCNCc4cc5c(cn4)OCCO5)CC3)c2c1, Cc1cccc2[nH]c(-c3ccc(-c4cccc(CN5CCC(CCN6CCCCC6)CC5)c4)s3)nc12, Cc1ccc(CN2CCN(c3cc4c(cc3Cl)CCN4C(=O)Cc3ccc(Cl)c(NC(=O)Nc4cccc(C#N)c4)c3)CC2)cc1, O=C(NC1CCCc2ccccc21)C1CCCN(C(=O)c2ccc(O)c(-c3ccc(Cl)c(Cl)c3)c2)C1 (stereo not given), Nc1nc2ncn(COC(COCc3ccccc3)COCc3ccccc3)c2c(=O)[nH]1 (tested in a mixture with another compound), CN1CCN(c2ccc(Nc3nc(N)c4ccn(C5CCC5)c4n3)cc2)CC1, CCCCCN1CCCC(CNS(=O)(=O)c2ccc(C(=O)Nc3ccc(C(F)(F)F)cc3)cc2)C1 (stereo not given), CC(=O)Nc1ccc(OCCCCN(Cc2ccccc2C(F)(F)F)c2ccc(C(F)(F)F)c(C#N)c2)c(Cl)c1
